Data from PubChem BioAssay AID1159580 (chemical genetic matrix, 2015).
Screen size: about 5,500 compounds; about 2,000 (36%) were called active. Another 18% or so got no clear call; they are omitted. No stated cut-off is given here; in the data, active means normalized growth mostly below about 0.91 (no sharp cut-off); inconclusive means no clear call, values can overlap the other calls; inactive means mostly above about 0.92. The list shows a part of the results.

Experiment: chemical genetic growth profiling, strain panel (AID 1159580);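 further: tested at 20 µM; growth read once vehicle control cultures reached saturation at 30 °C; 1 = growth at the plate median or of vehicle wells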
Details: growth OD

Measured: normalized growth

Nc1ccc(S(=O)(=O)Nc2ccc(Cl)nn2)cc1
inactive: S. cerevisiae deletion strains, locus YJR043C, strain POL32, stronger effect = lower value 0.991 | S. cerevisiae deletion strains, locus YJR066W, strain TOR1, stronger effect = lower value 0.926 | S. cerevisiae deletion strains, locus YKL009W, strain mrt4, stronger effect = lower value 1.03 | S. cerevisiae deletion strains, locus YKL068W, stronger effect = lower value 0.998 | S. cerevisiae deletion strains, locus YKL085W, strain MDH1 (second series), stronger effect = lower value 0.992 | S. cerevisiae deletion strains, locus YKL085W, strain MDH1, stronger effect = lower value 0.992 | S. cerevisiae deletion strains, locus YKL160W, strain elf1, stronger effect = lower value 0.966 | S. cerevisiae deletion strains, locus YKL190W, strain CNB1, stronger effect = lower value 1.01 | S. cerevisiae deletion strains, locus YKR001C, strain vps1, stronger effect = lower value 0.995 | S. cerevisiae deletion strains, locus YKR026C, strain gcn3, stronger effect = lower value 0.982 | S. cerevisiae deletion strains, locus YKR091W, strain srl3, stronger effect = lower value 0.996 | S. cerevisiae deletion strains, locus YLL001W, strain dnm1, stronger effect = lower value 0.981 | S. cerevisiae deletion strains, locus YLL026W, stronger effect = lower value 0.998 | S. cerevisiae deletion strains, locus YLL041C, strain sdh2, stronger effect = lower value 0.989 | S. cerevisiae deletion strains, locus YLR027C, strain aat2, stronger effect = lower value 0.995 | S. cerevisiae deletion strains, locus YLR039C, strain RIC1, stronger effect = lower value 1.06 | S. cerevisiae deletion strains, locus YLR058C, strain SHM2, stronger effect = lower value 1.01 | S. cerevisiae deletion strains, locus YLR102C, strain apc9, stronger effect = lower value 1 | S. cerevisiae deletion strains, locus YLR113W, strain HOG1, stronger effect = lower value 0.984 | S. cerevisiae deletion strains, locus YLR221C, strain rsa3, stronger effect = lower value 0.991 | S. cerevisiae deletion strains, locus YLR258W, strain gsy2, stronger effect = lower value 0.991 | S. cerevisiae deletion strains, locus YLR262C, strain YPT6 (second series), stronger effect = lower value 0.986 | S. cerevisiae deletion strains, locus YLR262C, strain YPT6, stronger effect = lower value 1.06 | S. cerevisiae deletion strains, locus YLR268W, strain sec22, stronger effect = lower value 1 | S. cerevisiae deletion strains, locus YLR320W, strain mms22, stronger effect = lower value 0.969 | S. cerevisiae deletion strains, locus YLR330W, strain CHS5, stronger effect = lower value 1.01 | S. cerevisiae deletion strains, locus YLR342W, strain FKS1 (second series), stronger effect = lower value 1.05 | S. cerevisiae deletion strains, locus YLR342W, strain FKS1, stronger effect = lower value 0.98 | S. cerevisiae deletion strains, locus YLR357W, strain rsc2, stronger effect = lower value 0.978 | S. cerevisiae deletion strains, locus YLR370C, strain arc18, stronger effect = lower value 0.984 | S. cerevisiae deletion strains, locus YLR371W, strain rom2, stronger effect = lower value 1 | S. cerevisiae deletion strains, locus YLR384C, strain iki3, stronger effect = lower value 0.993 | S. cerevisiae deletion strains, locus YLR418C, strain cdc73, stronger effect = lower value 1.03 | S. cerevisiae deletion strains, locus YML016C, strain PPZ1, stronger effect = lower value 1 | S. cerevisiae deletion strains, locus YML032C, strain rad52, stronger effect = lower value 1.01 | S. cerevisiae deletion strains, locus YML120C, strain ndi1, stronger effect = lower value 0.983 | S. cerevisiae deletion strains, locus YML124C, strain tub3, stronger effect = lower value 1.01 | S. cerevisiae deletion strains, locus YMR058W, strain fet3, stronger effect = lower value 0.987 | S. cerevisiae deletion strains, locus YMR078C, strain ctf18, stronger effect = lower value 1.01 | S. cerevisiae deletion strains, locus YMR125W, strain sto1, stronger effect = lower value 0.984 | S. cerevisiae deletion strains, locus YMR129W, stronger effect = lower value 0.986 | S. cerevisiae deletion strains, locus YMR205C, strain PFK2, stronger effect = lower value 0.97 | S. cerevisiae deletion strains, locus YMR223W, strain ubp8, stronger effect = lower value 1.04 | S. cerevisiae deletion strains, locus YMR231W, strain pep5, stronger effect = lower value 0.987 | S. cerevisiae deletion strains, locus YMR263W, strain SAP30, stronger effect = lower value 0.995 | S. cerevisiae deletion strains, locus YMR307W, strain GAS1, stronger effect = lower value 1.04 | S. cerevisiae deletion strains, locus YNL067W, strain RPL9B, stronger effect = lower value 0.983 | S. cerevisiae deletion strains, locus YNL071W, strain lat1, stronger effect = lower value 0.995 | S. cerevisiae deletion strains, locus YNL183C, strain NPR1, stronger effect = lower value 0.927 | S. cerevisiae deletion strains, locus YNL209W, strain ssb2, stronger effect = lower value 0.999 | S. cerevisiae deletion strains, locus YNL233W, strain BNI4, stronger effect = lower value 0.989 | S. cerevisiae deletion strains, locus YNL248C, strain rpa49, stronger effect = lower value 0.994 | S. cerevisiae deletion strains, locus YNL250W, strain rad50, stronger effect = lower value 1.03 | S. cerevisiae deletion strains, locus YNL271C, strain bni1, stronger effect = lower value 1 | S. cerevisiae deletion strains, locus YNL298W, strain CLA4, stronger effect = lower value 1 | S. cerevisiae deletion strains, locus YNL307C, strain MCK1, stronger effect = lower value 1.01 | S. cerevisiae deletion strains, locus YNL322C, strain KRE1 (second series), stronger effect = lower value 0.976 | S. cerevisiae deletion strains, locus YNR049C, strain mso1, stronger effect = lower value 0.995 | S. cerevisiae deletion strains, locus YNR052C, strain pop2, stronger effect = lower value 1.01 | S. cerevisiae deletion strains, locus YOL006C, strain TOP1, stronger effect = lower value 0.951 | S. cerevisiae deletion strains, locus YOL012C, strain htz1 1.39 | S. cerevisiae deletion strains, locus YOL147C, strain pex11, stronger effect = lower value 1 | S. cerevisiae deletion strains, locus YOR001W, strain rrp6, stronger effect = lower value 0.995 | S. cerevisiae deletion strains, locus YOR061W, strain CKA2, stronger effect = lower value 1 | S. cerevisiae deletion strains, locus YOR069W, strain VPS5, stronger effect = lower value 1.01 | S. cerevisiae deletion strains, locus YOR070C, strain gyp1, stronger effect = lower value 0.991 | S. cerevisiae deletion strains, locus YOR080W, strain dia2, stronger effect = lower value 0.979 | S. cerevisiae deletion strains, locus YOR083W, strain WHI5, stronger effect = lower value 0.96 | S. cerevisiae deletion strains, locus YOR106W, strain vam3, stronger effect = lower value 0.959 | S. cerevisiae deletion strains, locus YOR136W, strain idh2, stronger effect = lower value 0.995 | S. cerevisiae deletion strains, locus YOR144C, strain elg1, stronger effect = lower value 0.995 | S. cerevisiae deletion strains, locus YOR184W, strain ser1, stronger effect = lower value 1.02 | S. cerevisiae deletion strains, locus YOR231W, strain MKK1, stronger effect = lower value 0.991 | S. cerevisiae deletion strains, locus YOR265W, strain rbl2, stronger effect = lower value 0.999 | S. cerevisiae deletion strains, locus YOR270C, strain vph1, stronger effect = lower value 0.994 | S. cerevisiae deletion strains, locus YOR290C, strain snf2, stronger effect = lower value 0.985 | S. cerevisiae deletion strains, locus YOR316C, strain cot1, stronger effect = lower value 0.997 | S. cerevisiae deletion strains, locus YPL051W, strain arl3, stronger effect = lower value 0.98 | S. cerevisiae deletion strains, locus YPL078C, strain atp4, stronger effect = lower value 0.982 | S. cerevisiae deletion strains, locus YPL106C, strain sse1, stronger effect = lower value 0.969 | S. cerevisiae deletion strains, locus YPL240C, strain hsp82, stronger effect = lower value 0.978 | S. cerevisiae deletion strains, locus YPL256C, strain CLN2, stronger effect = lower value 0.962 | S. cerevisiae deletion strains, locus YPR119W, strain clb2, stronger effect = lower value 0.999 | S. cerevisiae deletion strains, locus YPR141C, strain kar3, stronger effect = lower value 0.995 | S. cerevisiae deletion strains, locus YPR163C, strain tif3, stronger effect = lower value 1.01 | S. cerevisiae deletion strains, locus YPR167C, strain met16, stronger effect = lower value 1 | S. cerevisiae deletion strains, strain wtn01, stronger effect = lower value 1.02 | S. cerevisiae strains, strain wild type, stronger effect = lower value 1.01
